Records with an inconclusive call do not appear. Active and inactive are the calls of the source. Rule for the calls: active = hit-call score of the fitted dose curve at least 0.9, where 1 is the maximum; inconclusive = response in the unintended direction; inactive = score below 0.9.
What follows are compounds tested against Estrogen receptor (Homo sapiens) + Estrogen receptor beta (Homo sapiens) (UniProt P03372+Q92731) (assay: OT_ER_ERaERb_1440: Odyssey Thera (OT) 24-hour HEK293T Protein-Complementation Assay for Estrogen Receptor-alpha/-beta Homodimer (AID 2283356);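 note: heteromer of ER alpha and ER beta binding domains; hits raise reporter fluorescence and both agonists and antagonists give an increase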).
Chain of Estrogen receptor (Homo sapiens) + Estrogen receptor beta (Homo sapiens) (P03372 whole entry, looked up, the tested form may be a part): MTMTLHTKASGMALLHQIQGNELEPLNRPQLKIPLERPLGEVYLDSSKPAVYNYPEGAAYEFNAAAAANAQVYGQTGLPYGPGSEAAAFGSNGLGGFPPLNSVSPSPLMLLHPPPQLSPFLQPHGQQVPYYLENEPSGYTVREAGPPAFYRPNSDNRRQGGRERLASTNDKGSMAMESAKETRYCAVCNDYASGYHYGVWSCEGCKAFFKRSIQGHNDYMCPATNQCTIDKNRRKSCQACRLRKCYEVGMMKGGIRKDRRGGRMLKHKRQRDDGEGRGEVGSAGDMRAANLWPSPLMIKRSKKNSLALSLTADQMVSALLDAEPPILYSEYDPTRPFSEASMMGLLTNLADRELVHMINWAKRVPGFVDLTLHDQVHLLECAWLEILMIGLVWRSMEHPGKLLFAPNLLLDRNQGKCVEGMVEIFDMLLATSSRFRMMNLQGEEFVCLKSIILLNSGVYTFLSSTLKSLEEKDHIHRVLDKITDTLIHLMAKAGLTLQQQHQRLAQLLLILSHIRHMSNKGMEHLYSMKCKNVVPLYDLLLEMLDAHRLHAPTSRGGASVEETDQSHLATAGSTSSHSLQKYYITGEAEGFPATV
Chain of Estrogen receptor (Homo sapiens) + Estrogen receptor beta (Homo sapiens) (Q92731 whole entry, looked up, the tested form may be a part): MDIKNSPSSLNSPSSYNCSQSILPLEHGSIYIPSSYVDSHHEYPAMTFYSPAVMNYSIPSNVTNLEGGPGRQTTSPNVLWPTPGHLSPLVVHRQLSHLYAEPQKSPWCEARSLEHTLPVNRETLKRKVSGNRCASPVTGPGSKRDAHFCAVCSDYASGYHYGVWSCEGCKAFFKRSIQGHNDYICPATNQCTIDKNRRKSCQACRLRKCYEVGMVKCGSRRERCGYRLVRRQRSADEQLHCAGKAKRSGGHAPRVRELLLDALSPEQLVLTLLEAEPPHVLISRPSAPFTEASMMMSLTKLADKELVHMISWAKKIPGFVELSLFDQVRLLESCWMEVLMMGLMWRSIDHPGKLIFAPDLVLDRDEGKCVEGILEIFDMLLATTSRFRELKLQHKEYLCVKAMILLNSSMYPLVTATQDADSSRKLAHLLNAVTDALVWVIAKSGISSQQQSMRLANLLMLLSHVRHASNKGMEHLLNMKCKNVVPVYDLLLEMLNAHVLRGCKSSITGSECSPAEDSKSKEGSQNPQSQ
Method in brief: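 Heterodimerisation of ERα (aa 310-547) and ERβ (aa 263-489) ligand binding domains was tracked as fluorescence gain in stably transfected HEK293T cells following 24 h dosing, normalised to DMSO controls.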

**Q.** `CC1(C)[C@@H]2CC[C@@]1(C)C(=O)C2` was tested. Which outcome did it give?
**A.** Its outcome is “inactive”.

**Q.** Which AC50 does the source give for `C=C[C@@]1(C)CC(=O)[C@]2(O)[C@@]3(C)[C@@H](O)CCC(C)(C)[C@@H]3[C@H](O)[C@H](OC(C)=O)[C@@]2(C)O1` here?
**A.** Its AC50 is 36.1 µM (active).

**Q.** How did the outcome turn out when `CCCCCCCCCCCCCC(=O)OC(C)C` was run?
**A.** Its outcome is “inactive”.

**Q.** `CCCCNC(=S)NCCCC` was tested. Which outcome did it give?
**A.** The outcome was “inactive”.

**Q.** With `CCCCCCCCCC(C)=O` as the compound, how does the outcome read?
**A.** The outcome was “inactive”.

**Q.** `Cc1ccc(C)c(OCCCC(C)(C)C(=O)O)c1` was tested. Which outcome did it give?
**A.** The outcome was “inactive”.

**Q.** `CCCCCCCCC(CO)CCCCCC` (stereo not given) was tested. Which outcome did it give?
**A.** Its outcome is “inactive”.

**Q.** With `CC(=O)OC1CCCCC1C(C)(C)C` (stereo not given) as the compound, how does the outcome read?
**A.** Its outcome is “inactive”.

**Q.** For `O=C(O)c1ccc2c(c1)C(=O)OC2=O`, which outcome is on record?
**A.** Its outcome is “inactive”.

**Q.** `CCCCOCCOC(=O)COc1ccc(Cl)cc1Cl` was tested. Which outcome did it give?
**A.** Its outcome is “inactive”.

**Q.** Which outcome does the source give for `C=CCOC(=O)c1ccc(C(=O)OCC=C)c(C(=O)OCC=C)c1` here?
**A.** Its outcome is “inactive”.

**Q.** How did the AC50 turn out when `COc1ccc(C(=O)c2ccccc2)c(O)c1` was run?
**A.** Its AC50 is 58.7 µM (active).

**Q.** Which outcome does the source give for `CC(=O)OCc1ccccc1` here?
**A.** The outcome was “inactive”.

**Q.** Which outcome does the source give for `COc1cc(O)c(C(=O)c2ccccc2)cc1S(=O)(=O)O` here?
**A.** The outcome was “inactive”.

**Q.** Which outcome does the source give for `Cc1c(C(=O)c2c[nH]n(C)c2=O)ccc(S(C)(=O)=O)c1C1=NOCC1` here?
**A.** The outcome was “inactive”.

**Q.** How did the outcome turn out when `N#Cc1ccc(C(c2ccc(C#N)cc2)n2cncn2)cc1` was run?
**A.** Its outcome is “inactive”.

**Q.** With `CCCCC(CC)COS(=O)(=O)O` (stereo not given) as the compound, how does the outcome read?
**A.** The outcome was “inactive”.

**Q.** Which outcome does the source give for `CC(=O)OC(C)c1ccccc1` (stereo not given) here?
**A.** The outcome was “inactive”.

**Q.** With `CCC[Si](OC)(OC)OC` as the compound, how does the outcome read?
**A.** Its outcome is “inactive”.

**Q.** With `Oc1ccc(-c2ccccc2)c(Cl)c1` as the compound, how does the AC50 read?
**A.** Its AC50 is 15.9 µM (active).

**Q.** Which outcome does the source give for `C1CNCCN1` here?
**A.** The outcome was “inactive”.

**Q.** `CCOC(=O)C1=NOC(c2ccccc2)(c2ccccc2)C1` was tested. Which outcome did it give?
**A.** The outcome was “inactive”.

These compounds were tested against Estrogen receptor beta (Homo sapiens) (UniProt Q92731) (assay: OT_ER_ERbERb_0480: Odyssey Thera (OT) 8-hour HEK293T Protein-Complementation Assay for Estrogen Receptor-beta/-beta Homodimer (AID 2283357);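 note: active means signal gain over DMSO baseline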).
Chain of Estrogen receptor beta (Homo sapiens) (Q92731 whole entry, looked up, the tested form may be a part): as above
Method in brief: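 Homodimerization of ER-beta LBD measured by protein-fragment complementation in HEK293T; 8 h dosing; fixed, Draq5 counterstain; fluorescence intensity gain over DMSO baseline, positive fitting direction; laser scanning cytometry.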

**Q.** For `CC1(C)[C@@H]2CC[C@@]1(C)C(=O)C2`, which outcome is on record?
**A.** The outcome was “inactive”.

**Q.** `C=C[C@@]1(C)CC(=O)[C@]2(O)[C@@]3(C)[C@@H](O)CCC(C)(C)[C@@H]3[C@H](O)[C@H](OC(C)=O)[C@@]2(C)O1` was tested. Which outcome did it give?
**A.** Its outcome is “inactive”.

**Q.** How did the outcome turn out when `CCCCNC(=S)NCCCC` was run?
**A.** The outcome was “inactive”.

**Q.** `CCCCCCCCCC(C)=O` was tested. Which outcome did it give?
**A.** Its outcome is “inactive”.

**Q.** For `CCCCCCCCC(CO)CCCCCC` (stereo not given), which outcome is on record?
**A.** The outcome was “inactive”.

**Q.** `CC(=O)OC1CCCCC1C(C)(C)C` (stereo not given) was tested. Which outcome did it give?
**A.** The outcome was “inactive”.

**Q.** For `O=C(O)c1ccc2c(c1)C(=O)OC2=O`, which outcome is on record?
**A.** The outcome was “inactive”.

**Q.** `C=CCOC(=O)c1ccc(C(=O)OCC=C)c(C(=O)OCC=C)c1` was tested. Which outcome did it give?
**A.** Its outcome is “inactive”.

**Q.** With `COc1ccc(C(=O)c2ccccc2)c(O)c1` as the compound, how does the AC50 read?
**A.** Its AC50 is 50 µM (active).

**Q.** With `CC(=O)OCc1ccccc1` as the compound, how does the outcome read?
**A.** Its outcome is “inactive”.

**Q.** How did the outcome turn out when `COc1cc(O)c(C(=O)c2ccccc2)cc1S(=O)(=O)O` was run?
**A.** The outcome was “inactive”.

**Q.** `Cc1c(C(=O)c2c[nH]n(C)c2=O)ccc(S(C)(=O)=O)c1C1=NOCC1` was tested. Which outcome did it give?
**A.** The outcome was “inactive”.

**Q.** With `N#Cc1ccc(C(c2ccc(C#N)cc2)n2cncn2)cc1` as the compound, how does the outcome read?
**A.** Its outcome is “inactive”.

**Q.** How did the outcome turn out when `CC(=O)OC(C)c1ccccc1` (stereo not given) was run?
**A.** The outcome was “inactive”.

**Q.** How did the outcome turn out when `CCC[Si](OC)(OC)OC` was run?
**A.** Its outcome is “inactive”.

**Q.** With `Oc1ccc(-c2ccccc2)c(Cl)c1` as the compound, how does the outcome read?
**A.** The outcome was “inactive”.

**Q.** Which outcome does the source give for `C1CNCCN1` here?
**A.** Its outcome is “inactive”.

**Q.** With `CCOC(=O)C1=NOC(c2ccccc2)(c2ccccc2)C1` as the compound, how does the outcome read?
**A.** The outcome was “inactive”.

From PubChem BioAssay (EPA / NIEHS)
